The list is not random: actives were taken first. Their share in the collection is about 9.5%.
NPSR antagonist: neuropeptide S receptor (human) antagonism, cAMP. Q6W5P4. Potency, µM (titrated, usually from 38.3 µM), without a hit: at the highest dose activity change, negative = inhibition, most hits filed as inhibitors. CHO-NPSR cells, cAMP TR-FRET, antagonist mode. AID 1461. 1% of 220,000 active; further: nearly all actives have a fitted effect of over 50% in size
Tau fluor cs: counter-screen for tau fibril formation inhibitors. tau K18 P301L Alexa594 fluorescence, heparin fibrillization. Potency, µM (top dose mostly 57.7 µM), for inactives: top-dose activity change, negative = decrease. 0.93% of 280,000 active; further: nearly all actives have a fitted effect of over 55% in size
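Human K18 P301L tau (15 uM unlabeled plus 0.24 uM Alexa 594-labeled, final) in 100 mM sodium acetate pH 7 was mixed with compound and 20 uM heparin and incubated 6 hr at 37 C.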
Tau ThT inhib: inhibitors of human tau fibril formation, thioflavin T binding. 2.1% of 270,000 active. recombinant tau K18 P301L, heparin-induced fibrillization, ThT fluorescence. Potency, µM (series often up to 57.4 µM), without a hit: at the top dose activity, negative = inhibition, actives largely listed as inhibitors. P10636; further: nearly all actives have a fitted effect of over 55% in size
Target sequence (P10636 561-689 P618L limits assumed): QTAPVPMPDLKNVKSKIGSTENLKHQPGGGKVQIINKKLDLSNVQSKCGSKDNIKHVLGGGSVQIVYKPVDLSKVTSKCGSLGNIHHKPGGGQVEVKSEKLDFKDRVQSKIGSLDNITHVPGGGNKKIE
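Fibril formation assay: tau K18 P301L at 15 uM with trace Alexa 594 label, heparin inducer 20 uM, pH 7 sodium acetate buffer, 37 C for 6 hr; endpoint ThT signal.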
ALDH1A1 inh: inhibitors of human aldehyde dehydrogenase 1A1; P00352; Purified ALDH1A1, NADH fluorescence, propionaldehyde substrate; Potency, µM (series often up to 75.3 µM), inactives show at the highest dose activity, negative = inhibition, actives largely listed as inhibitors; AID 1030; 7.3% of 220,000 active; active means well fitted inhibition curve with a large enough effect, not every such curve was filed as active; inconclusive means small, poorly fitted or top-dose-only effect, or another doubt; inactive means no such curve, though single readings can be large or run the other way;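 further: plate controls were no enzyme wells and a reference inhibitor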
Tau fibril FP: blocks human tau fibril formation measured by polarization; K18 P301L tau heparin fibrillization, Alexa594 FP, 6 h; Potency, µM (doses to about 57.7 µM), for the others: at the top dose activity, negative = inhibition, usual class: inhibitors; 0.39% of 280,000 active; AID 1468; further: nearly all actives have a fitted effect of over 55% in size
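Steps: dispense K18 P301L tau (15 uM plus 0.24 uM Alexa 594 tracer, final) in pH 7 sodium acetate; add compound; add heparin (20 uM final); incubate 6 hr, 37 C; add ThT (30 uM final); after 1 hr ambient, read FP.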
HPGD block: HPGD (human) dehydrogenase inhibition; P15428; purified HPGD, NADH fluorescence kinetic, PGE2 substrate; Potency, µM, for the others: at the highest dose activity change, negative = inhibition, usual class: inhibitors; 4.3% of 150,000 active; active means well fitted inhibition curve with a large enough effect, not every such curve was filed as active; inconclusive means small, poorly fitted or top-dose-only effect, or another doubt; inactive means no such curve, though single readings can be large or run the other way
Target sequence (P15428 whole entry, looked up): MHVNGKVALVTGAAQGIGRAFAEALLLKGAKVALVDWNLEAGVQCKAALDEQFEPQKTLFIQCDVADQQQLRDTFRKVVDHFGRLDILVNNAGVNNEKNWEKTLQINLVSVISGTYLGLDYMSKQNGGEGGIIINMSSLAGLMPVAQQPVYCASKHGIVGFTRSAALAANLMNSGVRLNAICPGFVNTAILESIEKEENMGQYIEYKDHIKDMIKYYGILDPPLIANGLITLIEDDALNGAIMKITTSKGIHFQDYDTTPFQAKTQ
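20 nM HPGD preincubated 15 min at room temperature with compound in 50 mM Tris-HCl pH 8, 0.01% Tween 20. Started with 1 mM NAD+ and 30 uM prostaglandin E2; NADH fluorescence (360/450 nm) read 5 times over 30-s intervals, last minus first.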
Starred values were filed as active, the others as inactive; ? = inconclusive; / = no result given; [ ] = dose if it differs, or a comment. Unless noted, the call rests on the fitted dose curve; in most records, active means well fitted curve in the direction sought with a large enough effect; inconclusive means small, poorly fitted or top-dose-only effect, or another doubt; inactive means no such curve, though single readings can be large; an effect the other way counts as inactive or inconclusive. Unless noted, on the % scale 0 is the no-effect control and ±100 the full control effect; potency means the concentration at half of the fitted maximal effect.

SMILES	NPSR antagonist	Tau fluor cs	Tau ThT inhib	ALDH1A1 inh	Tau fibril FP	HPGD block
CCCCn1c(N)c(N(CC)C(=O)c2cccc(OC)c2)c(=O)[nH]c1=O	-8.5%	-3.4%	-7.6%	13.9%	-3.3%	/
CC(=O)Nc1ccc(OS(=O)(=O)c2ccc(C(C)(C)C)cc2)cc1	0.5%	?	-8.4%	12.6µM*	?	/
COc1c(C)cc(C(=O)C2CCCN(C(=O)c3ccc4cc[nH]c4c3)C2)cc1C (stereo not drawn)	25.4%	-13.0%	-7.3%	?	5.0%	/
O=C(c1ccco1)N(CCC(c1ccccc1)c1ccco1)Cc1ccco1 (stereo not drawn)	-20.4%[46.1 µM]	-27.8%	?	3.55µM*	?	20µM*
COc1ccc(-n2cccc2C=O)cc1	8.8%	-4.1%	-6.5%	11.2µM*	0.3%	-11.4%
CC(=O)Nc1ccc(-c2csc(NNC(=O)c3ccc(C)cc3)n2)cc1	-2.4%	?	11.2µM*	-3.4%	?	/
CC(C)c1ccc(N2C=Nc3ccc(C(C)C)cc3C2)cc1	7.94µM*	-11.3%	/	/	1.2%	/
COc1cc(C2c3[nH]c4ccccc4c3CC3C(=O)N4C(Cc5c([nH]c6ccccc56)C4c4cc(OC)c(OC)c(OC)c4)C(=O)N32)cc(OC)c1OC (stereo not drawn)	/	-14.2%[11.6 µM]	-11.8%[11.5 µM]	0.9%[13.5 µM]	12.0%[11.6 µM]	/
O=c1cc(-c2c(F)c(F)c(F)c(F)c2F)oc2c(F)c(F)c(F)c(F)c12	3.16µM*	?	14.1µM*	?	?	-3.9%
Cn1ccnc1SCC(=O)Nc1cccc2ccccc12	2.7%[46.1 µM]	-5.9%	2.3%	-0.1%	-2.8%	25.1µM*
CCN1CCN(c2ncc3c(n2)CCN(CC(C)C)C3)CC1	/	-5.4%	-10.4%	/	5.1%	/
COc1ccc(OCc2nnc(-c3ccccc3)o2)cc1	/	-12.7%	?	/	3.7%	/
COCCn1c(SCC(=O)c2ccc(Cl)cc2)nnc1C(C)C	-6.3%[46.1 µM]	4.6%	-12.4%	9.46µM*	-0.9%	?
O=C(NCc1cccs1)C1CCCCC1	-3.5%[46.1 µM]	-3.1%	-4.9%	14.5%	-9.0%	14.1µM*
CC(=O)Nc1ccc2c(c1)OCO2	6.6%	-4.3%	-4.8%	2.2%	1.8%	/
CCOc1ccc(C2NC(=O)c3ccccc3O2)cc1 (stereo not drawn)	1.1%[46.1 µM]	-2.9%	-14.4%	22.4µM*	10.9%	-14.2%
CC(=O)CCc1oc2ccc([N+](=O)[O-])cc2c1-c1ccc(C)o1	33.3%	?	?	10µM*	5.0%	/
Clc1ccc(-n2cccc2CN2CCc3c([nH]c4ccccc34)C2c2ccccn2)nc1 (stereo not drawn)	?	?	?	14.1µM*	-13.2%	/
O=C(Oc1ccc2c(-c3ccccc3)cc(=O)oc2c1)c1cccs1	-0.9%	-16.3%	-9.0%	11.2µM*	1.9%	?
COc1cc(NC(=O)COC(=O)CNC(=O)c2ccc(C)cc2)c(C)cc1[N+](=O)[O-]	?	-1.9%	3.5%	-8.4%	5.9%	-18.0%
CC(C)c1[nH]nc2c1C(c1ccc(OC(=O)c3ccco3)cc1)C(C#N)=C(N)O2 (stereo not drawn)	-7.5%[46.1 µM]	-18.0%	-19.2%	25.1µM*	-9.9%	-19.0%
NC(=O)CC[C@H](NC(=O)c1ccc(F)cc1)C(=O)OCC(=O)Nc1ccc(N2CCOCC2)cc1	-5.0%	0.6%	-8.0%	11.2µM*	0.4%	-5.8%
Cc1ccccc1OCCn1c(=N)n(C(C)C)c2ccccc21	/	-8.2%	-10.7%	/	-7.7%	/
CCCCn1c(SCC(=O)c2ccc(O)c(O)c2)nc2ccsc2c1=O	-9.0%[46.1 µM]	?	?	?	9.2%	-4.8%
Clc1ccc(Cl)c2sc(N3CCCC3)nc12	1.0%[46.1 µM]	-21.1%	-22.8%	10µM*	-2.7%	?
COc1ccccc1NC=C1C(=O)OC(C)(C)OC1=O	-19.6%[46.1 µM]	5.4%	0.2%	0.355µM*	4.9%	-15.3%
O=S(=O)(c1ccccc1)N1CCC2(CCCN(Cc3nccs3)C2)CC1	/	/	/	?	/	-2.9%

Screens (PubChem)
